Inconclusive results are not listed. A call without a number means that no potency is given here. Active and inactive are the calls of the source. The call rests on the fitted dose curve; in most records, active means well fitted inhibition curve with a large enough effect; inconclusive means small, poorly fitted or top-dose-only effect; inactive means no such curve, though single readings can be large or run the other way.
Potency means the concentration at half of the fitted maximal effect.

This experiment can be described thus: BET inhibitor-based combinations targeting novel dependencies in MECOM-rearranged (r) AML: HNT-34 cell line (AID 2202234). Further: nearly all actives have a fitted effect of over 35% in size. The conditions noted are these: HNT-34 AML viability, CellTiter-Glo luminescence, 48 h; series mostly up to 46 µM. An excerpt:
Ecotropic viral insertion site 1 (EVI1) is located on chromosome 3q26.2 as part of the MECOM (MDS and EVI1 complex) locus. Under normal hematopoiesis, EVI1 is a regulator of hematopoietic stem cell maintenance and self-renewal and EVI1 levels decrease as the cells differentiate. In approximately 5-10% of de novo acute myeloid leukemia (AML) EVI1 is aberrantly expressed, including Chromosomal inv(3)(q21;q26.2) or t(3;3)(q21;q26.2) alterations (MECOM-r) that account for about 50% of AML with EVI1 overexpression 31. AMLs with high levels of EVI1 have a poor prognosis and an overall survival time averaging between 10-14 months. EVI1 overexpression confers resistance in leukemia cells, highlighting the need to develop new targeted therapies for EVI1 overexpressing AMLs. Here, we performed an unbiased chemical drug screening by evaluating the single agent activity of a collection of 2,480 oncology-focused, approved and investigational drugs (NCATS Mechanism Interrogation Plates, MIPE v5.0) against a panel of seven AML cell lines. These included four MECOM-r cell-lines (AML-191, AML-194, UCSD-AML1 and HNT-34) and three non-MECOM-r AMLs (MV4-11, OCI-AML3 and SET-2). Exploiting the mechanistic redundancy built in the library, we identified target-level sensitivities in MECOM-r AML cells and relative activity as compared to other AML subtypes.
A collection of 2480 mechanistically annotated dugs (MIPE v5.0) was used to screen four 3q26.2 rearranged AML cell lines and three non-3q26.2 rearranged AML cell lines. This library purposely exploits redundancy by including multiple inhibitors of key onco-targets, while simultaneously encompassing mechanistic diversity, targeting more than 800 distinct mechanisms of action. Briefly, cells were seeded in 5 uL of growth media using a Multidrop Combi dispenser into 1536 well white polystyrene tissue culture treated plates (Corning) at a density of 500cells/well. For each cell-line, for each of the 2480 drugs in MIPE v5.0 library, an 11-point dose curve was generated via a 1536 pin-tool. Plates were incubated for 48 hr at standard incubator conditions, covered by a stainless steel gasketed lid to prevent evaporation. Cell viability was determined by luminescence based, Cell Titer Glo assay (Promega). In detail, 3 uL of Cell Titer Glo were added to each well and plates were incubated at room temperature for 15 min with a stainless-steel lid in place. Luminescence readings were taken using a Viewlux (PerkinElmer) with a 2 s exposure time per plate. Compound dose-response curves were normalized to DMSO and empty well controls on each plate. Quantitative drug activity data from dose-response curves was determined utilizing area Under the Curve (AUC) and Z-transformed AUC (Z-AUC, a mean-centering transformation applied to each individual cell-line screened).
Regarding `C[C@@H]1O[C@@H](O[C@@H]2C=C3CC[C@@H]4[C@H](CC[C@]5(C)[C@@H](c6ccc(=O)oc6)CC[C@]45O)[C@@]3(C)CC2)[C@H](O)[C@H](O)[C@H]1O`, the Potency is 0.0148 µM (active).
The entry for `O=C(O)c1nn(Cc2ccc(Cl)cc2Cl)c2ccccc12` is “inactive”.
The figure for `Cn1cc(C2=C(c3cn(C4CCN(Cc5ccccn5)CC4)c4ccccc34)C(=O)NC2=O)c2ccccc21` is 5.25 µM (active); for `N=c1c2c(-c3ccccc3)c(-c3ccccc3)n(Cc3ccccc3)c2ncn1C1CCC(O)CC1` (stereo not given) it is 2.63 µM (active).
The entry for `C[C@]12CC[C@H]3[C@@H](CCC4=CC(=O)CC[C@@]43C)[C@H]1CC[C@H]2OC(=O)CCC1CCCC1` is “inactive”; for `CN(C)CCN(C)CCc1ccc(Cl)c(Cl)c1` it is “inactive”; for `CC1(N2CCC(n3c([C@@H]4CCCNC4)nc4ccccc43)CC2)CCCCCCC1` it is 20.9 µM (active).
As for `CC(C)[C@]12O[C@H]1[C@@H]1O[C@]13[C@]1(O[C@H]1C[C@H]1C4=C(CC[C@@]13C)C(=O)OC4)[C@@H]2O`, the Potency was 0.0742 µM (active).
`C[C@]12CC[C@@H]3c4ccc(OC(=O)N(CCCl)CCCl)cc4CC[C@H]3[C@@H]1CC[C@@H]2OP(=O)(O)O`: the Potency entry is “inactive”.
The entry for `C[C@]12CCC(=O)C(O)=C1CC[C@@H]1[C@@H]2CC[C@]2(C)C(=O)CC[C@@H]12` is “inactive”; for `C#CC1(O)CCC2C3CCC4=CC(=O)CCC4(C)C3CCC21C` (stereo not given) it is “inactive”.
With `Clc1ccccc1C(c1ccccc1)(c1ccccc1)n1cccn1` the entry was “inactive”; with `CNCC(O)c1ccc(O)cc1` (stereo not given), “inactive”.
With `c1ccc2c(CN3CCNCC3)cccc2c1` the entry was “inactive”; with `CC(C)C[C@H](CN)CC(=O)O`, “inactive”.
Turning to `CC(C)[C@]12O[C@H]1[C@@H]1O[C@@]13[C@@]1(C)CCC4=C(COC4=O)[C@@H]1C[C@@H]1O[C@@]13C2=O`, the Potency was 0.166 µM (active).
The figure for `Cc1sc2c(c1C)C(c1ccc(Cl)cc1)=NC(CC(N)=O)c1nnc(C)n1-2` (stereo not given) is 0.148 µM (active); for `C=C(C)[C@H]1Cc2c(ccc3c2O[C@@H]2COc4cc(OC)c(OC)cc4[C@@H]2C3=O)O1` it is 0.833 µM (active); for `CCC1(c2ccc(N)cc2)CCC(=O)NC1=O` (stereo not given) it is “inactive”.
With `O=C1CC[C@@]2(O)[C@H]3Cc4ccc(O)c5c4[C@@]2(CCN3CC2CC2)[C@H]1O5` the entry was “inactive”; with `COc1cc(C)[nH]c(=O)c1CNC(=O)c1c(C)n([C@H](C)C2CCOCC2)c2ccccc12`, “inactive”.
With `O=c1[nH]c2ccccc2n1CCCN1CCC(n2c(=O)[nH]c3cc(Cl)ccc32)CC1`, the Potency result was “inactive”.
With `CC1=C2C[C@H]3[C@@H](CC=C4C[C@@H](O)CC[C@@]43C)[C@@H]2CC[C@]12O[C@@H]1C[C@H](C)CN[C@H]1[C@H]2C`, the Potency result is “inactive”.
With `CC1(C)CC[C@]2(NC(=O)C(C)(F)F)CC[C@]3(C)[C@H](C(=O)C=C4[C@@]5(C)C=C(C#N)C(=O)C(C)(C)[C@@H]5CC[C@]43C)[C@@H]2C1` the figure was 1.66 µM (active); with `CC[C@@H](C(N)=O)N1CCCC1=O`, “inactive”; with `C=C[C@H]1CN2CCC1C[C@@H]2[C@@H](O)c1ccnc2ccccc12` (stereo not given in full), “inactive”.
With `COc1cc(C)[nH]c(=O)c1CNC(=O)c1c(C)n([C@H](C)C2CCN(CC(F)(F)F)CC2)c2ccccc12` the entry was “inactive”.
With `Cn1c(CCCC(=O)O)nc2cc(N(CCCl)CCCl)ccc21` the figure was 14.8 µM (active); with `C/C=C(/C)C(=O)O[C@H]1C(C)=C2[C@H]([C@@H]1OC(=O)CCCCCCC)[C@@](C)(OC(C)=O)C[C@H](OC(=O)CCC)[C@@]1(O)[C@H]2OC(=O)[C@@]1(C)O`, 0.0525 µM (active); with `O=C(N[C@H]1CN2CCC1CC2)c1ccc(Cl)cc1`, “inactive”.
As to `CCOc1ccccc1-n1c(C(C)N2CCN(C(=O)COc3ccc(Cl)cc3)CC2)nc2ccccc2c1=O` (stereo not given), the Potency was 3.32 µM (active).
Regarding `CC(O)(CS(=O)(=O)c1ccc(F)cc1)C(=O)Nc1ccc(C#N)c(C(F)(F)F)c1` (stereo not given), the Potency entry is “inactive”.
The figure for `CO[C@H]1CCC(O[C@H]2C[C@H]([C@]3(C)CC[C@]4(C[C@H](O)[C@@H](C)[C@@H]([C@@H](C)/C=C(\C)C(=O)[C@H](C)C[C@H](C)C(=O)O)O4)O3)O[C@]3(O[C@@H]([C@H]4O[C@@](O)(CO)[C@H](C)C[C@@H]4C)C[C@@H]3C)[C@@H]2C)O[C@@H]1C` (stereo not given in full) is 0.148 µM (active).
`CC(C)(O)/C=C\C(=O)[C@](C)(O)[C@H]1[C@H](O)C[C@]2(C)[C@@H]3CC=C4[C@@H](C=C(O)C(=O)C4(C)C)[C@]3(C)C(=O)C[C@@]12C`: the Potency was 0.105 µM (active).
With `CC(C)(NC(=O)O[C@@H]1CN2CCC1CC2)c1csc(-c2ccc(F)cc2)n1` the figure was 14.8 µM (active); with `C[C@H]1[C@H](O)[C@@H](C)/C=C/C=C/CC/C=C/C=C/C=C/C=C/[C@H](O[C@@H]2O[C@H](C)[C@@H](O)[C@H](N)[C@@H]2O)C[C@@H]2O[C@](O)(C[C@@H](O)[C@H](O)CC[C@@H](O)C[C@@H](O)C[C@@H](O)CC(=O)O[C@H]1C)C[C@H](O)[C@H]2C(=O)O`, “inactive”; with `COC[C@H]1OC(=O)c2coc3c2[C@@]1(C)C1=C(C3=O)[C@@H]2CC[C@H](O)[C@@]2(C)C[C@H]1OC(C)=O`, 5.25 µM (active).
With `CCN1C[C@]2(OC(=O)c3ccccc3NC(C)=O)CC[C@H](OC)[C@@]34[C@H]5CC6[C@@H](OC)C[C@](O)(C(C[C@@H]23)[C@@H]14)[C@@]5(O)[C@@H]6OC`, the Potency entry is “inactive”.
The entry for `Cn1c(COP(=O)(NCCBr)NCCBr)cnc1[N+](=O)[O-]` is “inactive”; for `C[C@]12COC(=O)C[C@@H]1CC[C@@H]1[C@@H]2CC[C@@]2(C)[C@H]1CC[C@]2(C)O` it is “inactive”.

The values are drawn from PubChem BioAssay (NCATS).
